Common to all, as to settings: mRNA level, 48 h; actives raise or lower the signal
Read-out in assay [1]: Paternally Expressed 10 (PEG10), PEG10 (gene 23089)
The assay is described as follows: LTEA_HepaRG_PEG10: Life Technologies and Expression Analysis (LTEA) Assay for Paternally Expressed 10 (PEG10) using HepaRG (AID 2283520). The essentials:
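Differentiated HepaRG cells, plated 48 h then switched to serum-free induction medium, were exposed in duplicate for 48 h to eight half-log concentrations topping at 100 uM in 0.5% DMSO. PEG10 mRNA was quantified by TaqMan qRT-PCR, normalised to ACTB, GAPDH and POLR2A.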

Read-out in assay [2]: Protein phosphatase 2A (PPP2R4), PTPA (gene 5524)
The assay is described as follows: LTEA_HepaRG_PPP2R4: Life Technologies and Expression Analysis (LTEA) Assay for Protein phosphatase 2A (PPP2R4) using HepaRG (AID 2283522). The essentials:
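Differentiated HepaRG cells in serum-free induction medium were exposed in duplicate for 48 h to eight concentrations, top 100 uM with half-log dilutions, in 0.5% DMSO. PPP2R4 mRNA was quantified by TaqMan qRT-PCR, normalized to ACTB, GAPDH and POLR2A.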

Read-out in assay [3]: Phosphatase and tensin (PTEN), PTEN (gene 5728)
The assay is described as follows: LTEA_HepaRG_PTEN: Life Technologies and Expression Analysis (LTEA) Assay for Phosphatase and tensin (PTEN) using HepaRG (AID 2283523). The essentials: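 Differentiated human HepaRG cells, plated 48 h then switched to serum-free induction medium, were exposed in duplicate for 48 h to eight half-log concentrations up to 100 uM in 0.5% DMSO. PTEN mRNA measured by TaqMan qRT-PCR, normalized to ACTB/GAPDH/POLR2A, bidirectional fit versus DMSO.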

Read-out in assay [4]: solute carrier (SLC22A1), SLC22A1 (gene 6580)
Briefly: LTEA_HepaRG_SLC22A1: Life Technologies and Expression Analysis (LTEA) Assay for solute carrier (SLC22A1) using HepaRG (AID 2283524). The essentials: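 Human HepaRG cells were plated 48 h, switched to serum-free induction medium, then exposed in duplicate for 48 h to 8-point half-log series from 100 uM in 0.5% DMSO. SLC22A1 mRNA measured by qRT-PCR, normalized to ACTB/GAPDH/POLR2A, fitted bidirectionally versus DMSO.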

Read-out in assay [5]: Nuclear factor erythroid 2-related factor 2 (Homo sapiens) (UniProt Q16236)
Briefly: LTEA_HepaRG_NFE2L2: Life Technologies and Expression Analysis (LTEA) Assay for Nuclear factor erythroid 2-related factor 2 (NFE2L2) Transcription Factor using HepaRG (AID 2283527).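 On outcome: TaqMan qRT-PCR transcript level normalised to ACTB GAPDH and POLR2A housekeeping genes.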 The essentials:
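Differentiated human HepaRG cells in serum-free induction medium were exposed for 48 h to eight concentrations (top 100 uM, half-log dilutions, 0.5% DMSO), in duplicate. NFE2L2 mRNA was quantified by TaqMan qRT-PCR, normalized to ACTB, GAPDH and POLR2A, with bidirectional fitting versus DMSO.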

Read-out in assay [6]: succinate dehydrogenase complex iron sulfur subunit B (SDHB), SDHB (gene 6390)
Briefly: LTEA_HepaRG_SDHB: Life Technologies and Expression Analysis (LTEA) Assay for succinate dehydrogenase complex iron sulfur subunit B (SDHB) using HepaRG (AID 2283528). The essentials: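 HepaRG, 48 h exposure, 8-pt half-log series from 100 uM in 0.5% DMSO, duplicates. Readout: SDHB mRNA by Fluidigm qRT-PCR vs housekeeping genes; bidirectional fit relative to DMSO.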

Read-out in assay [7]: Signal transducer and activator of transcription 3 (Homo sapiens) (UniProt P40763)
Briefly: LTEA_HepaRG_STAT3: Life Technologies and Expression Analysis (LTEA) Assay for Signal transducer and activator of transcription (STAT3) using HepaRG (AID 2283529). In a few lines:
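Differentiated human HepaRG cells in serum-free induction medium were exposed in duplicate for 48 h to eight half-log concentrations up to 100 uM in 0.5% DMSO. STAT3 mRNA was quantified by TaqMan qRT-PCR, normalized to ACTB, GAPDH and POLR2A, and fitted bidirectionally against DMSO.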

Read-out in assay [8]: solute carrier (SLCO1B1), SLCO1B1 (gene 10599)
Briefly: LTEA_HepaRG_SLCO1B1: Life Technologies and Expression Analysis (LTEA) Assay for solute carrier (SLCO1B1) using HepaRG (AID 2283530). The essentials: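 SLCO1B1 transcript levels were quantified by TaqMan qRT-PCR using three housekeeping genes for normalization. This followed 48 h chemical exposure (100 uM top, half-log, 8 points, 0.5% DMSO) of HepaRG liver cells, with gain or loss fitted relative to DMSO.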

Read-out in assay [9]: sulfotransferase 2A1 (SULT2A1), SULT2A1 (gene 6822)
The assay is described as follows: LTEA_HepaRG_SULT2A1: Life Technologies and Expression Analysis (LTEA) Assay for sulfotransferase 2A1 (SULT2A1) using HepaRG (AID 2283531). In a few lines:
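Expression change of SULT2A1, by qRT-PCR with three housekeeping-gene normalization, was scored bidirectionally versus DMSO. Cells: differentiated HepaRG, dosed in duplicate for 48 h across 8 points, highest 100 µM, half-log dilution, 0.5% DMSO.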

Read-out in assay [10]: Transforming Growth Factor (TGFA), TGFA (gene 7039)
Briefly: LTEA_HepaRG_TGFA: Life Technologies and Expression Analysis (LTEA) Assay for Transforming Growth Factor (TGFA) using HepaRG (AID 2283532). In a few lines: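 Differentiated human HepaRG cells, plated 48 h then switched to serum-free induction medium, were exposed in duplicate for 48 h to 8-point half-log series from 100 uM in 0.5% DMSO. TGFA mRNA measured by qRT-PCR, normalized to ACTB/GAPDH/POLR2A, bidirectional fit versus DMSO.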

Read-out in assay [11]: Transforming Growth Factor (TGFB1), TGFB1 (gene 7040)
The assay is described as follows: LTEA_HepaRG_TGFB1: Life Technologies and Expression Analysis (LTEA) Assay for Transforming Growth Factor (TGFB1) Transporter using HepaRG (AID 2283533). The essentials: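 TGFB1 transcript measured by qRT-PCR with normalisation to three housekeeping genes (ACTB, GAPDH, POLR2A); human HepaRG line treated in duplicate for 48 hr with an 8-point series topping at 100 uM, 0.5% DMSO vehicle, bidirectionally fitted.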

Read-out in a further assay: TIMP1, TIMP1 (gene 7076)
The assay is described as follows: LTEA_HepaRG_TIMP1: Life Technologies and Expression Analysis (LTEA) Assay for TIMP1 using HepaRG (AID 2283534).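 Further: TaqMan qRT-PCR signal normalized to ACTB GAPDH and POLR2A housekeeping genes.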 In a few lines: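 Bidirectional change in TIMP1 transcript versus 0.5% DMSO, measured by TaqMan qRT-PCR with three housekeeping genes for normalization. HepaRG human liver cells dosed 48 h in duplicate, top concentration 100 uM with half-log dilutions.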

Read-out in assay [12]: Tumor necrosis factor receptor 1 (TNFRSF1A), TNFRSF1A (gene 7132)
Briefly: LTEA_HepaRG_TNFRSF1A: Life Technologies and Expression Analysis (LTEA) Assay for Tumor necrosis factor receptor 1 (TNFRSF1A) using HepaRG (AID 2283535). The essentials:
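mRNA measured by qRT-PCR (TaqMan, Fluidigm arrays) against ACTB/GAPDH/POLR2A housekeepers after 48 h chemical exposure of HepaRG cells. Top concentration 100 uM, half-log 8-point series, duplicates; vehicle 0.5% DMSO, both fit directions.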

Read-out in assay [13]: Thyroid Hormone Responsive (THRSP), THRSP (gene 7069)
Briefly: LTEA_HepaRG_THRSP: Life Technologies and Expression Analysis (LTEA) Assay for Thyroid Hormone Responsive (THRSP) using HepaRG (AID 2283536). The essentials:
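Differentiated human HepaRG cells were exposed in duplicate for 48 h in serum-free induction medium to eight concentrations (top 100 uM, half-log steps, 0.5% DMSO). Expression was quantified by TaqMan qRT-PCR, normalized to ACTB, GAPDH and POLR2A, with bidirectional fitting against DMSO.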

Read-out in assay [14]: Cellular tumor antigen p53 (Homo sapiens) (UniProt P04637)
The assay is described as follows: LTEA_HepaRG_TP53: Life Technologies and Expression Analysis (LTEA) Assay for Tumor Protein P53 (TP53) using HepaRG (AID 2283537). The essentials: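 HepaRG, 48 h exposure, top 100 uM, half-log 8-point, 0.5% DMSO vehicle, duplicates. Read: TP53 mRNA by TaqMan qRT-PCR, normalised to ACTB/GAPDH/POLR2A; bidirectional fit vs DMSO.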

Read-out in assay [15]: UDP glucuronosyltransferase (UGT1A1), UGT1A1 (gene 54658)
The assay is described as follows: LTEA_HepaRG_UGT1A1: Life Technologies and Expression Analysis (LTEA) Assay for UDP glucuronosyltransferase (UGT1A1) using HepaRG (AID 2283538). The essentials: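 Differentiated human HepaRG cells in serum-free induction medium were exposed in duplicate for 48 h to eight half-log concentrations up to 100 uM in 0.5% DMSO. UGT1A1 mRNA was quantified by TaqMan qRT-PCR, normalized to ACTB, GAPDH and POLR2A, and fitted bidirectionally against DMSO.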

Read-out in assay [16]: UDP glucuronosyltransferase (UGT1A6), UGT1A6 (gene 54578)
Briefly: LTEA_HepaRG_UGT1A6: Life Technologies and Expression Analysis (LTEA) Assay for UDP glucuronosyltransferase (UGT1A6) using HepaRG (AID 2283539). In a few lines:
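Expression was quantified by TaqMan qRT-PCR on Fluidigm arrays with ACTB/GAPDH/POLR2A normalization and bidirectional fitting against 0.5% DMSO. HepaRG cells (~100,000/well) were treated in duplicate for 48 h at eight half-log concentrations up to 100 uM in serum-free induction medium.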

Read-out in assay [17]: Nuclear factor NF-kappa-B p105 subunit (Homo sapiens) (UniProt P19838)
The assay is described as follows: LTEA_HepaRG_NFKB1: Life Technologies and Expression Analysis (LTEA) Assay for Nuclear Factor Kappa B Subunit 1 (NFKB1) using HepaRG (AID 2283521). In a few lines: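 Differentiated human HepaRG cells were exposed for 48 h in serum-free induction medium to eight concentrations (top 100 uM, half-log steps, 0.5% DMSO), in duplicate. NFKB1 mRNA was measured by TaqMan qRT-PCR, normalized to ACTB/GAPDH/POLR2A, and fitted bidirectionally against DMSO.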

Read-out in assay [18]: Pyruvate Dehydrogenase Kinase 4 (PDK4), PDK4 (gene 5166)
Briefly: LTEA_HepaRG_PDK4: Life Technologies and Expression Analysis (LTEA) Assay for Pyruvate Dehydrogenase Kinase 4 (PDK4) using HepaRG (AID 2283525). The essentials: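 Differentiated human HepaRG cells, pre-cultured 48 h, were exposed in duplicate for 48 h in serum-free induction medium to eight half-log concentrations up to 100 uM in 0.5% DMSO. PDK4 mRNA was quantified by qRT-PCR, normalized to ACTB, GAPDH and POLR2A, bidirectional fitting versus DMSO.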

The structures appear in SMILES notation. Active and inactive are the calls of the source. How the source made its calls: active means hit-call score of the fitted dose curve at least 0.9, where 1 is the maximum; inactive means score below 0.9.

A word on the AC50: it is the midpoint of the concentration-response curve, whichever way the signal moves.

Chain of Nuclear factor erythroid 2-related factor 2 (Homo sapiens) (Q16236 whole entry, looked up): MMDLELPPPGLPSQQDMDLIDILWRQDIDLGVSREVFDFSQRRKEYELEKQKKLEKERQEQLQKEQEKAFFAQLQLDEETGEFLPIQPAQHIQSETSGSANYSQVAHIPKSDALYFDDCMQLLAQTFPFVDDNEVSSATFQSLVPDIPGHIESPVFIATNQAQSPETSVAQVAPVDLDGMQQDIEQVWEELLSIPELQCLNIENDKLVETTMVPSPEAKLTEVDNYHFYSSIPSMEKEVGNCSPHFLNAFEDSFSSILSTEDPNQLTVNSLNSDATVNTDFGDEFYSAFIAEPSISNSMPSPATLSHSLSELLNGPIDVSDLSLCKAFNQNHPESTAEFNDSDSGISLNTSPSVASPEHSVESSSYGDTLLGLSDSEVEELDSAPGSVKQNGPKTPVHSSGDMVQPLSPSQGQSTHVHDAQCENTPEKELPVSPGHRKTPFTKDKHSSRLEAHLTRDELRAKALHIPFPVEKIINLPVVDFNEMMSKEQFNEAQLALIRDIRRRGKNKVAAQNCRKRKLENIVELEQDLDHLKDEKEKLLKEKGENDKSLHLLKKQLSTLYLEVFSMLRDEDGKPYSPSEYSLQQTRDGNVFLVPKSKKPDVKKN
Chain of Cellular tumor antigen p53 (Homo sapiens) (P04637 whole entry, looked up): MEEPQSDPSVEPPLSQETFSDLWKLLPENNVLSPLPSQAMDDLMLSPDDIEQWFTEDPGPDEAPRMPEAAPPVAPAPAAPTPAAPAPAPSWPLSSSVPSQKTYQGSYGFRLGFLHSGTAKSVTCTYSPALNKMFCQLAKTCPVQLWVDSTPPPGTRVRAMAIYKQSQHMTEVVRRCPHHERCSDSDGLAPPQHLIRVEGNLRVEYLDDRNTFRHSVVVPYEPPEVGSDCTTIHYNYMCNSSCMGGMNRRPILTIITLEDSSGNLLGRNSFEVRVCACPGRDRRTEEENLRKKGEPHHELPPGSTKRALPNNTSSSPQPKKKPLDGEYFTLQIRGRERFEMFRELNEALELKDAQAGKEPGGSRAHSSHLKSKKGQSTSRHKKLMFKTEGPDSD
Chain of Signal transducer and activator of transcription 3 (Homo sapiens) (P40763 whole entry, looked up): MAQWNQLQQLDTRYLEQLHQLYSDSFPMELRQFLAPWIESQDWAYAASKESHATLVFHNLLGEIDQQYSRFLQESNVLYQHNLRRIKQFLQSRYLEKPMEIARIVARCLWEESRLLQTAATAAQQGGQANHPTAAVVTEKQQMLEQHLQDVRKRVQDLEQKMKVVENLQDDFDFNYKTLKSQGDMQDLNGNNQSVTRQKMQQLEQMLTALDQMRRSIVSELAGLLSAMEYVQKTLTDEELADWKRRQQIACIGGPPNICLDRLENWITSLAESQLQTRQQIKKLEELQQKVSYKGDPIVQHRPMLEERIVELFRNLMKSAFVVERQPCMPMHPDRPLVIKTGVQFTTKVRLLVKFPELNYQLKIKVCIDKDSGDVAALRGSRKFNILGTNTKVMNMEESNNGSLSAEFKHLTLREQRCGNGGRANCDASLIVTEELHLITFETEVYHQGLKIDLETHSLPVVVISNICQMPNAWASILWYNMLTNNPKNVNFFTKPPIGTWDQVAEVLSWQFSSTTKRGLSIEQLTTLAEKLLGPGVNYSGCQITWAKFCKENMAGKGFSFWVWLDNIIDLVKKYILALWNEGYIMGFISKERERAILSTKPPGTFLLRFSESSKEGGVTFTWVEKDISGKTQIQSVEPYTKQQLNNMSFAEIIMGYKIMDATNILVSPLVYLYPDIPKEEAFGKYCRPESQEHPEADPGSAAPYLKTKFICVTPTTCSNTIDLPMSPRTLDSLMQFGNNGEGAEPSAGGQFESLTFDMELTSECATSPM
Chain of Nuclear factor NF-kappa-B p105 subunit (Homo sapiens) (P19838 whole entry, looked up): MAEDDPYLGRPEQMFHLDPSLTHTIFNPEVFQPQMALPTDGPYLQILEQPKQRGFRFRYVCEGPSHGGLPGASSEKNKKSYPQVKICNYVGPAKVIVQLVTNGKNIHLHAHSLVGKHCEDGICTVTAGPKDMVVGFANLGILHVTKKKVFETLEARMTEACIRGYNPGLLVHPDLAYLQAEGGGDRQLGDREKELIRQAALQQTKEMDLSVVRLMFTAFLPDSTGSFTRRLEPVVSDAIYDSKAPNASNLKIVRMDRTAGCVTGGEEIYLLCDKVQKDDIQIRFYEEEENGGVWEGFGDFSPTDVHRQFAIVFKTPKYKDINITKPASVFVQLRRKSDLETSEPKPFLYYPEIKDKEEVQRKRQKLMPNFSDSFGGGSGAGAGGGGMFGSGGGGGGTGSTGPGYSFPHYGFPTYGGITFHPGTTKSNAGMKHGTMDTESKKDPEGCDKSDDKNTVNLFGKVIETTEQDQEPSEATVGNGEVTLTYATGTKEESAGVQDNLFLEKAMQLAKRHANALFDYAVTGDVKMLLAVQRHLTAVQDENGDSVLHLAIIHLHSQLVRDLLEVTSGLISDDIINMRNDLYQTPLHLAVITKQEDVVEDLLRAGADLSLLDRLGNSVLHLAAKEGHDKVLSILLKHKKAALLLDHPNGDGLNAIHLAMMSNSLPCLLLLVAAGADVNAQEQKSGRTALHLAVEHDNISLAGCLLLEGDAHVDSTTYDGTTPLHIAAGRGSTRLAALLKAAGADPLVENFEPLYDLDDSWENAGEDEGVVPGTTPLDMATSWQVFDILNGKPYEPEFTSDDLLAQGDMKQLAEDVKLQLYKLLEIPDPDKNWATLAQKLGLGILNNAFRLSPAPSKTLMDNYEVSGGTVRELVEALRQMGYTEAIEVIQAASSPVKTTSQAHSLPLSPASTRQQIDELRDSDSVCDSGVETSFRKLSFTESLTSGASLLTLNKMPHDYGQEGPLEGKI

For `Cc1ncc(CO)c(CO)c1O`, the molecule was called inactive in assay [1], in assay [2], in [3], in [4], in assay [5] and in assay [6]. Also, the outcome in assay [7] is “inactive”; in assay [8] it was “inactive”; in [9], “inactive”; in [10], “inactive”; in assay [11], “inactive”; with TIMP1, TIMP1 (gene 7076), “inactive”. Also, the call in assay [12], in assay [13], in assay [14], in assay [15] and in [16] was inactive.

Consider `CC[C@H](NC(=O)c1cc(F)ccc1NS(=O)(=O)c1cccc2cccnc12)c1ccccc1`, for which the AC50 in assay [1] was 19.1 µM (active); in [4] it was 50.8 µM (active); in assay [8] it was 77.6 µM (active); in [9] it was 84.8 µM (active); in assay [15] it was 11.1 µM (active); in assay [16] it was 47.8 µM (active). The molecule was called inactive in [17], in assay [2], in assay [3], in assay [5], in assay [6] and in assay [10]. The outcome in assay [11] was “inactive”; with TIMP1, TIMP1 (gene 7076), “inactive”; in [12] it was “inactive”; in assay [13], “inactive”; in assay [14], “inactive”.

`Cc1oc2c(NC(=O)c3c(Cl)cccc3Cl)cccc2c1C(C)(C)O`: the AC50 in assay [1] is 3.27 µM (active); in assay [4], 50 µM (active); in assay [18], 14.9 µM (active); in assay [5], 79 µM (active); in [8], 54 µM (active); in assay [9] it was 68.1 µM (active). Also, the AC50 in assay [11] was 50 µM (active); in assay [13] it was 86.8 µM (active); in assay [14] it was 82.1 µM (active); in assay [15] it was 50 µM (active); in assay [16], 46.9 µM (active). The outcome in assay [2] is “inactive”; in assay [3], “inactive”; in assay [6], “inactive”; in assay [7] it was “inactive”; in assay [10], “inactive”; in the assay with TIMP1, TIMP1 (gene 7076), “inactive”. Moreover, in assay [12], the molecule was classed as inactive.

The values are drawn from PubChem BioAssay (EPA / NIEHS).
